Assay outcomes from PubChem BioAssay.
SW480 rerep = A quantitative high throughput screen for small molecules that induce DNA re-replication in SW480 colon adenocarcinoma cells | SW480 DNA re-replication, Hoechst DNA content imaging, 48 h | Potency, µM (series often up to 46.1 µM), for the others: at the highest dose re-replication activation, actives largely listed as activators | 340,000 compounds, 1.8% hits; also: potency is read from the fitted curve at half-maximal effect; % of control where 0% means no effect; nearly all actives have a fitted effect of over 55% in size
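SW480 cells exposed to compounds for 48 hr at 37 C, 5% CO2, then Hoechst-stained 40 min. Nuclear DNA content imaged by fluorescence scanning (405 nm excitation, 500-530 nm emission); re-replication scored as increased high-intensity nuclei.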
KB-3-1 cytotox = qHTS assay for MDR1-selective chemotherapeutics: Primary screen using the parental adenocarcinoma cell KB-3-1 | 400,000 compounds, 1.4% hits | Potency, µM (titrated, usually from 46.1 µM), most hits filed as cytotoxic | KB-3-1 viability, CellTiter-Glo ATP luminescence, 72 h; also: potency is read from the fitted curve at half-maximal effect; % is scaled to controls: 0 for no effect and ±100 for the full control effect; nearly all actives have a fitted effect of over 60% in size
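KB-3-1 cells, DMEM (no phenol red) + 10% FBS; compound by pin transfer, 72 h, 37 °C. Readout: CellTiter-Glo luminescence after 10 min. Data normalized, curve-fitted.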
MCF10A rerep = A quantitative high throughput screen for small molecules that induce DNA re-replication in MCF 10a normal breast cells. 350,000 compounds, 2.9% hits. Potency, µM (doses to about 46.1 µM), for the others: at the highest dose activity, positive = re-replication, most hits filed as activators. MCF 10A DNA re-replication, Hoechst nuclear intensity, 48 h. AID 624296, 2012; also: potency is read from the fitted curve at half-maximal effect; % of control where 0% means no effect; nearly all actives have a fitted effect of over 50% in size
IL-1B inflam inh = qHTS for Inhibitors of Inflammasome Signaling: IL-1-beta AlphaLISA Primary Screen | AID 743279, 2014 | 360,000 compounds, 4.7% hits | activity change, % at 57.5 µM | THP-1 LPS/ATP IL-1B secretion, AlphaLISA, 16 h; hits give low values; in the data active = activity change below about -50%; inconclusive = mostly about -30% to -49%; also: % is scaled to controls: 0 for no effect and ±100 for the full control effect
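THP-1 cells pretreated 1 hr with compounds (up to 57.5 uM final), then stimulated with LPS (250 ng/mL final) plus ATP (1.25 mM final); secreted IL-1B measured by AlphaLISA after 16 hr, decreased signal indicating inhibition.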
KB-V1 cytotox = qHTS assay for MDR1-selective chemotherapeutics: Primary screen using the drug-selected MDR subline cells KB-V1 | KB-V1 MDR cells viability, CellTiter-Glo, 72 h | Potency, µM (top dose mostly 46.1 µM), hits mostly cytotoxic | 400,000 compounds, 3.4% hits | AID 1347076, 2019; also: potency is read from the fitted curve at half-maximal effect; % is scaled to controls: 0 for no effect and ±100 for the full control effect; nearly all actives have a fitted effect of over 60% in size
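Cytotoxicity toward P-gp-expressing KB-V1 cells was determined as loss of CellTiter-Glo luminescence after 72 h at 37 degrees C. Compounds were tested in quantitative HTS format across a concentration range, with curves fitted to normalized data.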
* = called active by the depositor; i = inactive; u = inconclusive; x = no result shown; ! = a repeat was not active; [ ] = remark or other dose. Most compounds without a hit are left out; they make up all but 9.9% or so of the library. Unless noted, calls follow the shape of the dose curve; as a rule, active = well fitted curve in the direction sought with a large enough effect; inconclusive = small, poorly fitted or top-dose-only effect, or another doubt; inactive = no such curve, though single readings can be large; an effect the other way counts as inactive or inconclusive.

SMILES	SW480 rerep	KB-3-1 cytotox	MCF10A rerep	IL-1B inflam inh	KB-V1 cytotox
COc1ccc([C@H]2CC(=O)C=C(c3ccc(OC)c(OC)c3)C2)cc1	-7%	i	9.2µM*	u	i
CCOc1ccc(-c2nnc(SCC(=O)NCc3ccc(Cl)cc3)o2)cc1	x	i	x	x	i
COCCCn1cnnc1SC(C)C(=O)Nc1ccc(S(=O)(=O)N2CCOCC2)cc1 (stereo not given)	5%	i	-8%	2	i
C/C(Cl)=C\Cn1c(O)c(N=O)c2ccccc21	3%	i	23%	-98*	u
CCOC(=O)C1(CCCc2ccccc2)CCN(C2CCSCC2)CC1	u	i	9%	14	i
COC(=O)C1=C(O)C(C(=O)OC)C(c2ccc(C)cc2)C(C#N)(C#N)C1c1ccc(C)cc1 (stereo not given)	u	7.3µM*	u	-5	u
O=c1[nH]c2ccccc2n2cnnc12	2%	i	-3%	-4	i
Cc1ccc(CNC(=O)Cc2coc3cc(C)cc(C)c23)cc1	x	i	x	x	i
Cc1cc(C)n2nc(SCc3nnc(SCc4ccccc4Cl)s3)nc2n1	2%	i	24%	14	i
C[C@@H]1CN([C@H](C)CO)C(=O)Cc2cc(NC(=O)Cn3cnnn3)ccc2O[C@@H]1CN(C)Cc1ccc(Cl)c(Cl)c1	10%[9.22 µM]	i	-23%	-59*	i
O=C(NCc1ccccc1)c1noc2c1CCCC2	u	u	u	0	u
Cc1ccc(N2C(=O)/C(=C/c3cccnc3)SC2=S)cc1	2%	i	0%	-6	i
CCn1cc(C(=O)N2CCN(c3ccccc3OC)CC2)c(=O)c2cc(S(=O)(=O)N3CCCCC3)ccc21	x	i	x	x	i
N#C/C(=C\c1cccc(Oc2ccccc2)c1)C(=O)N1CCOCC1	u	i	u	-100*	i
O=C(CCN1C(=O)/C(=C/c2cccs2)SC1=S)Nc1cccc(O)c1	0%	u	u	-82*	i
CC(NC(=O)CCC(=O)c1ccc(F)cc1)C1CC2CCC1C2 (stereo not given)	u	i	10µM*	-21	i
Cn1c(/C=C/c2ccccc2)nc2ccccc2c1=O	16%	u	u	-2	u
COc1ccc(CN2CCN(CC(O)Cn3c4ccccc4c4ccccc43)CC2)cc1 (stereo not given)	u	u	u	-57*	6.5µM*
C/C(=N\Nc1nc2ccccc2[nH]1)c1ccc2c(c1)OCO2	21µM*	i	u	-83*	u
COc1cc(C(=O)NC2CCCc3ccccc32)cc(OC)c1C (stereo not given)	0%	i	1%	44	i
CC(C)(C)C(=O)NC(=S)NCc1ccccc1	-90%	i	-35%	6	u
O=S(=O)(c1ccccc1Br)N(Cc1ccccc1)CC(O)COCc1ccccc1 (stereo not given)	-8%	i	u	-61*	i
CCOC(=O)C1=C(O)/C(=C/c2cn(CC(=O)N3CCCC3)c3ccccc23)SC1=Nc1ccccc1	u	15µM*	8.2µM*	u	i
O=C(O)c1cc2c([nH]c1=O)CCCC2	-9%	i	1%	-6	i
COc1cc(-c2c(-c3cc(OC)c(OC)c(OC)c3)noc2C)ccc1F	1.3µM*	0.33µM*!	u	88	0.41µM*
SMILES	SW480 rerep	KB-3-1 cytotox	MCF10A rerep	IL-1B inflam inh	KB-V1 cytotox
Cc1ccc2c(c1)[C@H]1[C@H](CO2)[C@H](c2ccccc2)[C@]2(C)C(=O)NCC(=O)N12	4%	i	15%	6	u
O=Cc1ccc(-c2cccc(C(=O)O)c2)o1	-3%	i	-3%	16	u
O=C(Nc1ccccc1)Nc1nnc(CSCc2ccccc2Cl)s1	x	i	15µM*	14	u
Cc1cc(NCc2ccccc2)nc(-c2ccccc2O)n1	-4%	u	u	-6	16µM*
COc1ccc(NC(=O)c2ccc(-c3ccc([N+](=O)[O-])cc3)o2)cc1OC	1%	i	u	-76*	u
COc1ccc(-n2ncc3c(=O)n(CC(=O)N(C(C)C)C(C)C)cnc32)cc1	16%	i	6%	9	i
CC(=O)N1CCN(c2ccc(NCc3cccc4ccccc34)cc2)CC1	7%	u	u	-76*	i
Nc1nc(CCl)nc(Nc2ccc3ccccc3c2)n1	19%	u	u	-99*	23µM*
CCS(=O)(=O)c1nc(S(=O)(=O)c2ccc(Cl)cc2)c(N2CCN(CCO)CC2)s1	-6%	i	0%	-17	i
CSc1nc2ccccc2cc1/C=C(\C#N)c1ccc(Cl)c(Cl)c1	u	i	7.3µM*	-20	i
O=C1N/C(=N\N=C\c2ccc3ncccc3c2)SC1Cc1ccc(SC(F)F)cc1 (stereo not given)	u	i	16µM*	17	u
Cc1ccc(NS(=O)(=O)c2cccc(C(=O)Nc3cccnc3)c2)c(C)c1	-7%	u	8%	-25	i
O=C(Nc1ccccc1)N1CCSc2cc(Cl)ccc21	0%	i	7%	25	i
CCOP1(=O)OCC2OC(n3cnc4c(N)ncnc43)C(O)C2O1 (stereo not given)	-17%	i	15µM*	x	i
Cc1ccc(Cl)cc1NC(=S)N/N=C/c1cccc2ccccc12	8.2µM*	5.8µM*	8.2µM*	47	2.1µM*
Cc1c(Cl)cccc1NC(=O)NCc1cccnc1	u	i	-2%	19	i
CCC(C)NC(=O)c1c(N)n(/N=C/c2ccccn2)c2nc3ccccc3nc12 (stereo not given)	16µM*	i	u	-83*	21µM*
CCCCCCSc1cc(-c2nc3ccc(Cl)cn3c2NCCCC)ccc1OC	-17%[9.22 µM]	i	2%	0	u
O=[N+]([O-])c1cc(O)c2ncccc2c1	-27%	u	u	-95*	18µM*
